In ChEMBL document CHEMBL3988442, “University of Dundee, Small-Polar-MMV Screening Library” (2021):
For some of these results: Measured potencies and affinities stand elsewhere.

What was measured:
Design in all cases: scale not given: direction of the effect not stated beside the values
[1] = molecular target: Protein translocase subunit SecA (Escherichia coli (strain K12)) (UniProt P10408); experiment: Assay to Identify E. coli SecA ATPase Inhibitors; type: functional; conditions: 30 µM
[2] = molecular target: T1, Ubiquitin-activating enzyme e1, putative (Leishmania donovani (strain BPK282A1)) (UniProt E9BSI1); experiment: Leishmania donovani Ubiquitin Activating Enzyme (LdE1); type: functional; conditions: 30 µM
T1 sequence (whole entry): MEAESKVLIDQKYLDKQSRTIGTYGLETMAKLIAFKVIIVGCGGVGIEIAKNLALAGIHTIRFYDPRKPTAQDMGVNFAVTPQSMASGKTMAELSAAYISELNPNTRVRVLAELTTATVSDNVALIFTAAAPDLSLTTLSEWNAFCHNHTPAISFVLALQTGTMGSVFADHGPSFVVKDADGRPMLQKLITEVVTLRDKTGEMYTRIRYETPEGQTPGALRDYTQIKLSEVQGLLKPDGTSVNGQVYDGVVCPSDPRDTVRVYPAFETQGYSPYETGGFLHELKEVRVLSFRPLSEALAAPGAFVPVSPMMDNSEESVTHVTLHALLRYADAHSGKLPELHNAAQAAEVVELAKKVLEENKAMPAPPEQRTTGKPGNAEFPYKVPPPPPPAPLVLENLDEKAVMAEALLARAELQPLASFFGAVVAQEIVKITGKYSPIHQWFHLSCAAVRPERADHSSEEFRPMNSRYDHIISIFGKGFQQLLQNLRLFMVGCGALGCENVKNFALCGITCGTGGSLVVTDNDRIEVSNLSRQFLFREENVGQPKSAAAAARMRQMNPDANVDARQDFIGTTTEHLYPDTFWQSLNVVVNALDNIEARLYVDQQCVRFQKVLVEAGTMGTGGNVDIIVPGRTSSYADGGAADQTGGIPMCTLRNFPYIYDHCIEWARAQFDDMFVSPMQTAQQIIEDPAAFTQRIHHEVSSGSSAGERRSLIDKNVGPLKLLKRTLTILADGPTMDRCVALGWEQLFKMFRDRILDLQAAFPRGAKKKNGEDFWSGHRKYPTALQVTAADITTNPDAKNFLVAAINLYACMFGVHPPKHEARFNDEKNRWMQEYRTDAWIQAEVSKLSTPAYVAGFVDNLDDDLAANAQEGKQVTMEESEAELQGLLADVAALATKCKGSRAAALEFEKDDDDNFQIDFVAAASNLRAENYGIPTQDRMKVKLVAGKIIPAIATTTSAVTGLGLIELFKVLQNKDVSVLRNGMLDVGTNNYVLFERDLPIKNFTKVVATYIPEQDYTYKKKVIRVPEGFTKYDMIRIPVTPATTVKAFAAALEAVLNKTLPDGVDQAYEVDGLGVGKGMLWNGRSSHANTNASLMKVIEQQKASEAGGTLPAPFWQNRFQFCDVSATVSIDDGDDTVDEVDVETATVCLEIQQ

[3] = molecular target: AMP-activated protein kinase, AMPK (Homo sapiens) (UniProt P54646+O43741+P54619+Q9UGJ0+Q9Y478+Q13131+Q9UGI9); experiment: AMP-dependent Kinase enzyme assay. An in vitro enzyme assay that detects ADP turnover that is directly proportional to AMPK activity. This uses naive AMPK that is activated during the assay with MK-8722; type: functional; conditions: 30 µM
[4] = molecular target: Sialic acid-binding Ig-like lectin 9 (Homo sapiens) (UniProt Q9Y336); experiment: Hs-Siglec9 ALPHAscreen SOP 20170721; conditions: 10 µM
Sequence of Sialic acid-binding Ig-like lectin 9 (Homo sapiens) (Q9Y336 whole entry): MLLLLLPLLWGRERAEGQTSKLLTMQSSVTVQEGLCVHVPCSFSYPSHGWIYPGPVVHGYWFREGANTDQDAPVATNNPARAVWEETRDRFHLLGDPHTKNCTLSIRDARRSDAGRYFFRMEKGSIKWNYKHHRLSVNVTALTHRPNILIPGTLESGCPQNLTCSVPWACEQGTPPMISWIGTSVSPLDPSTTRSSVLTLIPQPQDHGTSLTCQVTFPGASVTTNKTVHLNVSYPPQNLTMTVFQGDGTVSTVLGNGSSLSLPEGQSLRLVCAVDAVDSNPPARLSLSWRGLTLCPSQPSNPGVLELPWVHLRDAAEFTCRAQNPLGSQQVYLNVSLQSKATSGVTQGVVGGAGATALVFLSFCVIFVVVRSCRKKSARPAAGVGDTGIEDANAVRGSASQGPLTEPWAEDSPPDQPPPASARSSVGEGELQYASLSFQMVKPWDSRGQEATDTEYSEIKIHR

Trypanosoma cruzi = experiment: Trypanosoma cruzi phosphomannomutase and mannose-1-phosphate guanylyltransferase assay; type: functional; conditions: 10 µM
[5] = molecular target: T2, Arginase-2, mitochondrial (Homo sapiens) (UniProt P78540); experiment: in vitro enzyme assay to detect the production of urea directly proportional to the activity of Arginase II; type: functional; conditions: 33.3 µM; also: in the data most compounds retested in dose-response had high values
T2 sequence (whole entry): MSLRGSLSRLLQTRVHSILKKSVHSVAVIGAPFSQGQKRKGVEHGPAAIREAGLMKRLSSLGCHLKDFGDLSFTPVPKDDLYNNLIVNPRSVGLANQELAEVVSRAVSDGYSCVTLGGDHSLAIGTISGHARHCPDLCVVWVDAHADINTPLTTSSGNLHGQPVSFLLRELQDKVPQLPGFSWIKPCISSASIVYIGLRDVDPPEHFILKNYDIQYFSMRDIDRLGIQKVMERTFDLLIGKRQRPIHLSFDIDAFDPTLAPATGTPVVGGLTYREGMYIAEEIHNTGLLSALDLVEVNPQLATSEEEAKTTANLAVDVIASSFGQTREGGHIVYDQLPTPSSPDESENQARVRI

[6] = molecular target: T3, Proteasome subunit beta (Trypanosoma cruzi) (UniProt O96673); experiment: Trypanosoma cruzi proteasome chymotrypsin-like activity (TcProtChymo) assay.; also: in the data most compounds retested in dose-response had high values; type: functional; conditions: 9.37 µM
T3 sequence (whole entry): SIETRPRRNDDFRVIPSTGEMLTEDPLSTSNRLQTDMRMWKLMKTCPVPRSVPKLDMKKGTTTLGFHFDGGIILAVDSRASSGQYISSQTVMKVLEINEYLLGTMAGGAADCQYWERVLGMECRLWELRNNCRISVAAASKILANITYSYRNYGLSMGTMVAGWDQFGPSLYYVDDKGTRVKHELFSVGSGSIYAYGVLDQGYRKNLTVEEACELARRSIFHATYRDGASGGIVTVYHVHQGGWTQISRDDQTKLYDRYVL

Homo sapiens = species: Homo sapiens; experiment: To identify inhibition of the IFN signalling (Jak-Stat) pathway via expression of an eGFP reporter gene under the control of an IFN-stimulated response element (ISRE) containing MxA promoter.; type: functional; conditions: 30 µM
[7] = molecular target: T4, Tyrosyl-tRNA synthetase, putative (Trypanosoma cruzi (strain CL Brener)) (UniProt Q4DSP6); experiment: Trypanosoma cruzi tyrosyl tRNA synthetase (TcYRS) _High Tyrosine SOP; type: functional; conditions: 30 µM; also: in the data most compounds retested in dose-response had high values
T4 sequence (whole entry): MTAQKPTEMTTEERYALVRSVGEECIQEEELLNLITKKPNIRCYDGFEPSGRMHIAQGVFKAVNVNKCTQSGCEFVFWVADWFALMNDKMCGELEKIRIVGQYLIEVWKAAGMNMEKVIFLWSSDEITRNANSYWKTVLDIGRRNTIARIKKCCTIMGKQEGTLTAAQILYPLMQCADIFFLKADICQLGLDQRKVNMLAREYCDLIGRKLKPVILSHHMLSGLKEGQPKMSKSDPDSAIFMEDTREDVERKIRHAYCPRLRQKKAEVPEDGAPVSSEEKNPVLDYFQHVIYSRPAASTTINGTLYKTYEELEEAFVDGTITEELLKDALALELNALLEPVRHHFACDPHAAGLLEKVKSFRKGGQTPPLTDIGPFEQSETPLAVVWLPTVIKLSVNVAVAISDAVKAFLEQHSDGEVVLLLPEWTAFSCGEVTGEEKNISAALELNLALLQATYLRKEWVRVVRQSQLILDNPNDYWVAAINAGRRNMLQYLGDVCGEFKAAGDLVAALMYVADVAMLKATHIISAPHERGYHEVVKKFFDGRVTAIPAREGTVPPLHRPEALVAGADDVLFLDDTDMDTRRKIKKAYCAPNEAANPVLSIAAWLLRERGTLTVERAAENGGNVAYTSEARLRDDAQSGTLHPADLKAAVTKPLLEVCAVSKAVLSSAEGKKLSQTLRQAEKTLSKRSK

[8] = molecular target: T4, Tyrosyl-tRNA synthetase, putative (Trypanosoma cruzi (strain CL Brener)); experiment: Trypanosoma cruzi tyrosyl tRNA synthetase (TcYRS) SOP; type: functional; conditions: 30 µM
[9] = molecular target: Chromo domain-containing protein 1 (Saccharomyces cerevisiae (strain ATCC 204508 / S288c) (Baker's yeast)) (UniProt P32657); experiment: ScCHD-1 Enzyme Inhibition Assay; type: functional; conditions: 30 µM; also: in the data most compounds retested in dose-response had high values
Sequence of Chromo domain-containing protein 1 (Saccharomyces cerevisiae (strain ATCC 204508 / S288c) (Baker's yeast)) (P32657 whole entry, the tested form may be a part): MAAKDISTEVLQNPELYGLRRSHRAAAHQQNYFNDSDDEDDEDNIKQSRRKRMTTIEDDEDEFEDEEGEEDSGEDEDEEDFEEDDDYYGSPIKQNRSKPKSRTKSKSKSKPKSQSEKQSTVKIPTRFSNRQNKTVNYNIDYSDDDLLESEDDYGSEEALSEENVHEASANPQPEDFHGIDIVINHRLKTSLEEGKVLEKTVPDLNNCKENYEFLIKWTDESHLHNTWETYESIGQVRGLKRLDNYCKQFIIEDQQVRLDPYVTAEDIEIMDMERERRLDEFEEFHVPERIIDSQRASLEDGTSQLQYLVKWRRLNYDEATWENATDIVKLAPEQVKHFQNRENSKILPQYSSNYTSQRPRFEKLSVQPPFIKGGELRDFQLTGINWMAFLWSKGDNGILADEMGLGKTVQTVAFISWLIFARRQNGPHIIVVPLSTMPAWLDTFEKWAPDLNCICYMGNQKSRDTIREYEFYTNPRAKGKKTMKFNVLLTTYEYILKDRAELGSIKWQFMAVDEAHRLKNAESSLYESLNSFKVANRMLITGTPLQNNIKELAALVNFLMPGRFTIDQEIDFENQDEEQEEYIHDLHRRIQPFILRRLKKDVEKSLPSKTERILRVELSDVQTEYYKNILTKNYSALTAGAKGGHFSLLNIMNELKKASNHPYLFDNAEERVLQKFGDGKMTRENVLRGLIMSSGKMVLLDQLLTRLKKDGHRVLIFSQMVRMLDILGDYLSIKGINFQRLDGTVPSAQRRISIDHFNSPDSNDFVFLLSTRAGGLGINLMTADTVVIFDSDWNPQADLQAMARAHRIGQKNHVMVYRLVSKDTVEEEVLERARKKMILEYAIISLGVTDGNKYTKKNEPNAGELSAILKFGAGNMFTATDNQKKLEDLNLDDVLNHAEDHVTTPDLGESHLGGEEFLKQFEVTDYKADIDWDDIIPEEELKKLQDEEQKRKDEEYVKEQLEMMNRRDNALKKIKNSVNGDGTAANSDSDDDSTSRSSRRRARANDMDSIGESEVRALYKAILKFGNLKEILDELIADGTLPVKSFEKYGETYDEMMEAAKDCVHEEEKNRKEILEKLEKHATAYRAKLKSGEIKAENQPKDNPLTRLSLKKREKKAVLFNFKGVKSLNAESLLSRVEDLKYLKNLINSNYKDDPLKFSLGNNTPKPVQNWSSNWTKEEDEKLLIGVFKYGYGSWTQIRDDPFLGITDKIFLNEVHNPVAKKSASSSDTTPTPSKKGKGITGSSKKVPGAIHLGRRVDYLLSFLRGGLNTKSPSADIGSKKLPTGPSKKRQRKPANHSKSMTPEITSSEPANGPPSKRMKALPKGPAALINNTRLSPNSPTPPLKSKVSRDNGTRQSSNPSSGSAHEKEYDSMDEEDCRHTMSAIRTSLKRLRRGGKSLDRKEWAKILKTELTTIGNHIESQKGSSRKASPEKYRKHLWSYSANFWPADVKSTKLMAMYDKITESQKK

Sequence of Protein translocase subunit SecA (Escherichia coli (strain K12)) (P10408 whole entry): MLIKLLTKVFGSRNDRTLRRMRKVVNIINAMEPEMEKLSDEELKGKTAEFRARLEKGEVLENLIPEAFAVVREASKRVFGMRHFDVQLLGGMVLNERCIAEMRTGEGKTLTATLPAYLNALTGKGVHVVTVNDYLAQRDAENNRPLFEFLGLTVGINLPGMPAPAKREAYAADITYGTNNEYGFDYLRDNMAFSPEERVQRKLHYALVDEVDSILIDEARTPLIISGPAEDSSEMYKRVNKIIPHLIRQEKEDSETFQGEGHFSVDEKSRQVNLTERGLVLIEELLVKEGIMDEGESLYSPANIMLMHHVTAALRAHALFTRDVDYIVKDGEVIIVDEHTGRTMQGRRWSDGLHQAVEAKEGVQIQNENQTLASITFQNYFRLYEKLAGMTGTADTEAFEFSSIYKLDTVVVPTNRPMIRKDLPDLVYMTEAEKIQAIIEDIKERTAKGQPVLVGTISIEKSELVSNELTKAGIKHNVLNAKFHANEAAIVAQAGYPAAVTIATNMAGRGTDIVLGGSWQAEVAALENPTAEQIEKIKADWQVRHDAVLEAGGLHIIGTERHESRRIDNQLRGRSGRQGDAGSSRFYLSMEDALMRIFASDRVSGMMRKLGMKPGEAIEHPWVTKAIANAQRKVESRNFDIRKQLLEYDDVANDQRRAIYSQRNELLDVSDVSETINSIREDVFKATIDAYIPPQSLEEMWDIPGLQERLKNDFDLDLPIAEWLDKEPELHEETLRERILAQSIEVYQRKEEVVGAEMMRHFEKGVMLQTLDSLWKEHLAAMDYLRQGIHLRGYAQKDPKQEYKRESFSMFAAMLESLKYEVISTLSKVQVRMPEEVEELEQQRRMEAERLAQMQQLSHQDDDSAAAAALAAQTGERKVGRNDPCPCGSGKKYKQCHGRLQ

Structure (SMILES)	Percent Effect [1] [%]	Percent Effect [2] [%]	Percent Effect [3] [%]	Percent Effect [4] [%]	Percent Effect (Trypanosoma cruzi) [%]	Percent Effect [5] [%]	Percent Effect [6] [%]	Percent Effect (Homo sapiens) [%]	Percent Effect [7] [%]	Percent Effect [8] [%]	Percent Effect [9] [%]
CCOc1ccc(C#N)cc1NCC(=O)Nc1cc(C)no1	-6.06	17.7	-5.05	-0.0832	3.68	-7.99	4.34	-2.7	3.45	-130	-5.12
COCCc1noc(CN2CCN(CC(O)c3ccccc3)CC2)n1 (stereo unspecified)	-7.76	6.33	4.46	-0.576	-1.54	1.07	6.69	12	11.5	10.1	-14.9
Cc1ccc(N2CCCc3sc(C(=O)NCc4cccnc4)nc32)nn1	-3.86	-8.22	-0.787	3.77	7.54	-7.19	5.39	-8.08	1.04	6.17	-2.84
O=C1C(NS(=O)(=O)c2cc(F)cc(F)c2)CCN1Cc1ccccc1 (stereo unspecified)	-4.38	12.7	-1.14	-3.2	6.52	1.52	13.7	0.58	6.4	1.27	-7.02
O=C(NCc1cncc2c1CCN(Cc1cccc(F)c1)C2)C1CC1	-4.48	0	5.3	4.67	-3.97	-5.59	7.96	9.89	-5.21	6.17	2.56
O=S(=O)(NCC1CCOc2ccccc2C1)N1CCOCC1 (stereo unspecified)	-5.96	15.6	1.72	13.8	3.83	-1.38	11.8	6.21	3.23	13.6	1.35
COCCNC(=O)C(C)n1cc(Br)cn1 (stereo unspecified)	-3.71	5.2	1.52	7.73	0.492	-2.76	13.1	5.02	9.68	16.1	135
Cc1cc(C)n(CC2CCCN2C(=O)c2c[nH]c3ncccc23)n1 (stereo unspecified)	-3.09	-2.7	10.7	5.96	-4.18	4.99	-3.05	24.1	-0.99	-6.1	12.6
Cc1oc(C)c(C(=O)NCc2ccccn2)c1C	-0.692	10.5	-8.31	2.54	-12.8	7.28	15.7	14	1.47	7.32	-5.27
CC(C)c1noc(C(C)N2CCN(CCN3CCCC3=O)CC2)n1 (stereo unspecified)	-5.03	5.41	-10	9.09	-2.17	1.6	-1.62	9.64	1.48	1.24	0.594
CC(C)NS(=O)(=O)c1cc(C(=O)O)cc(-c2ccc(CN(C)C)cc2)c1	-8.02	0	5.48	-7.27	-3.81	-0.248	13.7	0.283	0	1.24	-4.61
